Test results: PubChem BioAssay (NCATS)
Values joined by “and” are separate entries in the source; they are usually repeats but may differ in a detail not shown here. Identical values can stand only once. Results filed as inconclusive are left out. Where a call stands in place of a potency, no number is given. Values without a mark were called inactive. Active and inactive are the calls of the source. The call rests on the fitted dose curve; in most records, active means well fitted inhibition curve with a large enough effect; inconclusive means small, poorly fitted or top-dose-only effect; inactive means flat fitted curve, though single readings scatter.

Legend:
CRL-7250 = normal cell line; assay: Cytotoxic Profiling of Annotated Libraries Using Quantitative High-Throughput Screening (AID 1296008); settings: Five cell lines viability, CellTiter-Glo ATP luminescence, 48-72 h; max response: hits give low values
In short: (§1)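 Compounds were pin-transferred onto cells and incubated 48 or 72 hr at 37 degree Celsius, 95% humidity. CellTiter-Glo was added, plates sat 10 min at room temperature, then ATP-coupled luminescence was imaged as the viability read-out.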

HEK293 = assay: as above; settings: Five cell lines viability, CellTiter-Glo ATP luminescence, 48-72 h; max response: hits give low values
In short: as §1

HaCat [1] = assay: as above; settings: Five cell lines viability, CellTiter-Glo ATP luminescence, 48-72 h; max response: hits give low values
In short: as §1

NIH3T3 = assay: as above; settings: Five cell lines viability, CellTiter-Glo ATP luminescence, 48-72 h; max response: hits give low values
In short: as §1

HACAT [2] = assay: qHTS assay to identify novel small-molecules to repurpose for Merkel cell carcinoma treatment (AID 1296009); settings: MCC and control cell lines, CellTiter-Glo viability, 72 h; at 44.8 µM (top of the series) unless noted
In short: (§2)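 Luminescence from CellTiter-Glo, read 10 min after addition at room temperature, reported viability following a 72 hr, 37 degree celsius treatment with NPC or MIPE compounds in titration; values normalized to plate controls.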

HEK293T = assay: as above; settings: MCC and control cell lines, CellTiter-Glo viability, 72 h; at 44.8 µM (top of the series) unless noted
In short: as §2

MCC-13 = assay: as above; settings: MCC and control cell lines, CellTiter-Glo viability, 72 h; series mostly up to 46 µM
In short: as §2

MCC-26 = assay: as above; settings: MCC and control cell lines, CellTiter-Glo viability, 72 h; series mostly up to 46 µM
In short: as §2

MKL-1 = assay: as above; settings: MCC and control cell lines, CellTiter-Glo viability, 72 h; series mostly up to 46 µM
In short: as §2

KB-3-1 = assay: Cytotoxic Profiling of Annotated Libraries Using Quantitative High-Throughput Screening (AID 1296008); settings: Five cell lines viability, CellTiter-Glo ATP luminescence, 48-72 h; max response: hits give low values
In short: as §1
Further: nearly all actives have a fitted effect of over 60% in size.
Potency means the concentration at half of the fitted maximal effect.

In the case of `O=C1NS(=O)(=O)c2ccccc21`, the max response (CRL-7250) is reported as -9.05%, the outcome (HEK293) is reported as “inactive” and the outcome (HaCat [1]) is reported as “inactive”. The max response (NIH3T3) was -6%, the outcome (HACAT [2]) was “inactive” and the outcome (HEK293T) was “inactive”. The Potency (MCC-13) was “inactive”, the Potency (MCC-26) was “inactive” and the Potency (MKL-1) was “inactive”.
With `O=Cc1ccccc1C=O` the max response (CRL-7250) was -8.99%, the outcome (HEK293) was “inactive” and the max response (HaCat [1]) was 3.01%. The outcome (NIH3T3) was “inactive”, the outcome (HEK293T) was “inactive” and the Potency (MCC-13) was “inactive”. The Potency (MCC-26) was “inactive” and the Potency (MKL-1) was “inactive”.
In the case of `Cc1cc2c(cc1S(N)(=O)=O)S(=O)(=O)CCC2`, the max response (CRL-7250) is reported as -3.17%, the outcome (HEK293) is reported as “inactive” and the outcome (HaCat [1]) is reported as “inactive”. For the same compound, the max response (NIH3T3) was -4.64%, the outcome (HACAT [2]) was “inactive” and the outcome (HEK293T) was “inactive”. For the same compound, the Potency (MCC-13) was “inactive”, the Potency (MCC-26) was “inactive” and the Potency (MKL-1) was “inactive”.
In the case of `CC/C=C(\C(=O)N[C@@H]1C(=O)N2C(C(=O)OCOC(=O)C(C)(C)C)=C(COC(N)=O)CS[C@H]12)c1csc(N)n1`, the max response (CRL-7250) is reported as -3.67%, the max response (HEK293) is reported as 1.21% and the max response (HaCat [1]) is reported as -0.519% and -7.83%. For the same compound, the max response (KB-3-1) was -16.1% and -3.61%, the max response (NIH3T3) was -1.08% and the Potency (MCC-13) was “inactive”. The Potency (MCC-26) was “inactive” and the Potency (MKL-1) was “inactive”.
For `CCCn1cnc2c1c(=O)n(CCCCC(C)=O)c(=O)n2C`, the max response (CRL-7250) was -5.12%, the max response (HEK293) was -11.1% and the max response (HaCat [1]) was -0.92%. For the same compound, the max response (KB-3-1) was 4.64%, the max response (NIH3T3) was -3.42% and the Potency (MCC-13) was “inactive”. The Potency (MCC-26) was “inactive” and the Potency (MKL-1) was “inactive”.
`COc1ccc2c(c1)C(=O)N(CCc1ccc(S(=O)(=O)NC(=O)NC3CCCCC3)cc1)C(=O)C2(C)C` was tested, and the max response (CRL-7250) was 2.02% and -12.3%, the max response (HEK293) was -11% and the max response (HaCat [1]) was 4.11%. The max response (NIH3T3) was -19.1% and -11.5%, the Potency (MCC-13) was “inactive” and the Potency (MCC-26) was “inactive”. For the same compound, the Potency (MKL-1) was “inactive”.
`Nc1ccc(S(=O)(=O)Nc2nccs2)cc1` was tested, and the max response (CRL-7250) was 0.415% and -2.54%, the max response (HEK293) was 3.95% and -4.18% and the max response (HaCat [1]) was -0.23% and -23.1%. For the same compound, the max response (NIH3T3) was 0.16% and -3.65%, the Potency (MCC-13) was “inactive” and the Potency (MCC-26) was “inactive”. For the same compound, the Potency (MKL-1) was “inactive”.
`CCC(=O)Nc1ccc(O)cc1` was tested, and the max response (CRL-7250) was -0.238%, the outcome (HEK293) was “inactive” and the outcome (HaCat [1]) was “inactive”. For the same compound, the max response (NIH3T3) was 0.658%, the outcome (HACAT [2]) was “inactive” and the outcome (HEK293T) was “inactive”. The Potency (MCC-13) was “inactive”, the Potency (MCC-26) was “inactive” and the Potency (MKL-1) was “inactive”.
In the case of `COc1ccccc1O`, the max response (CRL-7250) is reported as 3.64%, the max response (HEK293) is reported as -17.2% and the max response (HaCat [1]) is reported as 3.89%. For the same compound, the max response (NIH3T3) was -2.65%, the Potency (MCC-13) was “inactive” and the Potency (MCC-26) was “inactive”. The Potency (MKL-1) was “inactive”.
In the case of `CC(=O)Nc1ccc(/C=N/NC(N)=S)cc1`, the outcome (CRL-7250) is reported as “inactive”, the max response (HEK293) is reported as 0.104% and the outcome (HaCat [1]) is reported as “inactive”. For the same compound, the max response (NIH3T3) was -3.1%, the outcome (HACAT [2]) was “inactive” and the Potency (MCC-13) was “inactive”. For the same compound, the Potency (MCC-26) was “inactive” and the Potency (MKL-1) was “inactive”.
With `CC[N+](CC)(CC)CCOc1ccc(/C=C/c2ccccc2)cc1` the Potency (CRL-7250) was 1.06 µM (active), the Potency (HEK293) was 4.73 µM (active) and the Potency (HaCat [1]) was 8.41 µM (active). For the same compound, the max response (KB-3-1) was -18.6% and -29.7%, the max response (NIH3T3) was -21.5% and the Potency (MCC-13) was “inactive”. For the same compound, the Potency (MCC-26) was “inactive” and the Potency (MKL-1) was 2.99 µM (active).
`CCCCCCCCCCCCCCCC(=O)NCCO` was tested, and the outcome (CRL-7250) was “inactive”, the outcome (HEK293) was “inactive” and the max response (HaCat [1]) was -5.78%. The max response (KB-3-1) was -1.52%, the max response (NIH3T3) was 2.39% and the outcome (HEK293T) was “inactive”. For the same compound, the Potency (MCC-13) was “inactive”, the Potency (MCC-26) was “inactive” and the Potency (MKL-1) was “inactive”.
`O=c1[nH]c(=O)c2[nH]c(=O)[nH]c2[nH]1` gave a max response (CRL-7250) of -3.74%, a max response (HEK293) of -1.57% and a max response (HaCat [1]) of 1.96%. The max response (KB-3-1) was 23.1% and -16.9%, the outcome (NIH3T3) was “inactive” and the activity change, negative = cytotoxicity (MCC-13) was -1.19% [at 9.22 µM]. For the same compound, the activity change, negative = cytotoxicity (MCC-26) was -17% [at 9.22 µM] and the activity change, negative = cytotoxicity (MKL-1) was -12.1% [at 9.22 µM].
With `CC1=C(C/C=C(\C)CCC[C@H](C)CCC[C@H](C)CCCC(C)C)C(=O)c2ccccc2C1=O` the max response (CRL-7250) was 1.2%, the outcome (HEK293) was “inactive” and the outcome (HaCat [1]) was “inactive”. For the same compound, the max response (NIH3T3) was 1.11%, the outcome (HACAT [2]) was “inactive” and the outcome (HEK293T) was “inactive”. For the same compound, the Potency (MCC-13) was “inactive”, the Potency (MCC-26) was “inactive” and the Potency (MKL-1) was “inactive”.
